Data from the supplement of paper PMC11732987, “Enantioselective OTUD7B fragment discovery through chemoproteomics screening and high-throughput optimisation” (Communications Chemistry, 2025).

Columns and labels:
Experiment in all cases: log2 ratio of Biotin-Ahx-Ub-VS probe labelling (fragment/DMSO); higher = less target engagement (more negative = stronger competition), active = hit call of the paper (q ≤ 0.05, log2 ratio ≤ -1)
Conditions in all cases: compound concentration: 200 uM; treatment time: 3 h
[1] = biological target: T1, OTUD6B (UniProt Q8N6M0)
T1 sequence (whole entry): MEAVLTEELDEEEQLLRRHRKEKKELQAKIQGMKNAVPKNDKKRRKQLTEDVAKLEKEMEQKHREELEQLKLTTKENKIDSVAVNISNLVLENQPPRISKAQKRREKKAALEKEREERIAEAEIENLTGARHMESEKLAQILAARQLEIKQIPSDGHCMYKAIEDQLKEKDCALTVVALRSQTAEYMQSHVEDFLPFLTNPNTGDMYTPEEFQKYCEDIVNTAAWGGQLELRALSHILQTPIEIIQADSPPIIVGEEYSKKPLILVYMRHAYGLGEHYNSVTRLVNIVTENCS
Summary of the method: (§1)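 Average log2 ratios of fragment over vehicle were obtained by unpaired t-test from global-median-normalised Spectronaut label-free quantities. Proteins with ≥2 unique peptides were included. HEK293T lysate (495 µg per sample) was treated in triplicate with fragment at 200 µM or vehicle for 3 h, then with Biotin-Ahx-Ub-VS at 0.5 µM final for 1 h, and labelled DUBs were NeutrAvidin-enriched and run by diaPASEF LC-MS/MS.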

[2] = biological target: T2, OTUD7B (UniProt Q6GQQ9)
T2 sequence (whole entry): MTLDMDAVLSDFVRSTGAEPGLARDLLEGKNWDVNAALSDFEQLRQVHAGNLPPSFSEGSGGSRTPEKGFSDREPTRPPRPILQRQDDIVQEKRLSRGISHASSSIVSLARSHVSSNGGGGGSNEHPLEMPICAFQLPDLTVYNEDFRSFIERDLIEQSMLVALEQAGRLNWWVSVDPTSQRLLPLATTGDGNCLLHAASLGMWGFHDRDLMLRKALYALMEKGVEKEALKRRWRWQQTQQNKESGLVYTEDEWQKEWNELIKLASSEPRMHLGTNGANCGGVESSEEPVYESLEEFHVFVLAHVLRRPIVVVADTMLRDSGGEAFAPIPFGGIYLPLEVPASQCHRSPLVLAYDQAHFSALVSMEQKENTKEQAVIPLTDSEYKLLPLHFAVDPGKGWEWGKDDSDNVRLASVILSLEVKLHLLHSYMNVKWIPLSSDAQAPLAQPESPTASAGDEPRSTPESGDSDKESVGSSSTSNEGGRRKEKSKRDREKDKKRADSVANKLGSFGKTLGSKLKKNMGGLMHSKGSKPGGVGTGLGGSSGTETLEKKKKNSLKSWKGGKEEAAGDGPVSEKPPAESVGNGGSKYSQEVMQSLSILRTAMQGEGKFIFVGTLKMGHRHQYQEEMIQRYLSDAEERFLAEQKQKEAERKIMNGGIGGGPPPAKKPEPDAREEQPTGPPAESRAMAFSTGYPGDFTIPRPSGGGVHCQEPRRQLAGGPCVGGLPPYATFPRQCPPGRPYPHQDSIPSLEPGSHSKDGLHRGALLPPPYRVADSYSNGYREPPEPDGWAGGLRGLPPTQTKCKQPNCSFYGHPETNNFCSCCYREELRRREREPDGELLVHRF
Summary of the method: as §1

[3] = biological target: PRPF8 (UniProt Q6P2Q9)
Summary of the method: as §1

[4] = biological target: T3, PSMD7 (UniProt P51665)
T3 sequence (whole entry): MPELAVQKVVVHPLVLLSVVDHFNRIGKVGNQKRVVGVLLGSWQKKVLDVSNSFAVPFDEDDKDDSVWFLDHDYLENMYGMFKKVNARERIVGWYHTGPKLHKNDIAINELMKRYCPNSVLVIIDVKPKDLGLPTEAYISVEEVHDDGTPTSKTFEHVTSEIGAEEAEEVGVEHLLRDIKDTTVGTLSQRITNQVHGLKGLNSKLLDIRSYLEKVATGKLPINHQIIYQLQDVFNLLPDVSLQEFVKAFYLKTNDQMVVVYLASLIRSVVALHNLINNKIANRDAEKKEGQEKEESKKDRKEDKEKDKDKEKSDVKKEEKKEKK
Summary of the method: as §1

[5] = biological target: UCHL1 (UniProt P09936)
Sequence of UCHL1 (P09936 whole entry, looked up): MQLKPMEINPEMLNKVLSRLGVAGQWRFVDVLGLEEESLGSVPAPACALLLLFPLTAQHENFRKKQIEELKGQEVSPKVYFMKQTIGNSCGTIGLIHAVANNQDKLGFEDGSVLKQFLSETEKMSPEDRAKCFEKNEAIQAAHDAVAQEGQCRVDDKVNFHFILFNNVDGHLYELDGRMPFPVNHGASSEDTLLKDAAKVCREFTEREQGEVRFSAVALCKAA
Summary of the method: as §1

[6] = biological target: T4, UCHL3 (UniProt P15374)
T4 sequence (whole entry): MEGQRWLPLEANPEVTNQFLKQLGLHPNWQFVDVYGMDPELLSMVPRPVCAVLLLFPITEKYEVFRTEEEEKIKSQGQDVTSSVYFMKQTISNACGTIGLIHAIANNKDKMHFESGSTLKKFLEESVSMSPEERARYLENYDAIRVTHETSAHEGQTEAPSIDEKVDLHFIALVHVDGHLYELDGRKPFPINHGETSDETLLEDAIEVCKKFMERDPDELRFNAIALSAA
Summary of the method: as §1

[7] = biological target: T5, UCHL5 (UniProt Q9Y5K5)
T5 sequence (whole entry): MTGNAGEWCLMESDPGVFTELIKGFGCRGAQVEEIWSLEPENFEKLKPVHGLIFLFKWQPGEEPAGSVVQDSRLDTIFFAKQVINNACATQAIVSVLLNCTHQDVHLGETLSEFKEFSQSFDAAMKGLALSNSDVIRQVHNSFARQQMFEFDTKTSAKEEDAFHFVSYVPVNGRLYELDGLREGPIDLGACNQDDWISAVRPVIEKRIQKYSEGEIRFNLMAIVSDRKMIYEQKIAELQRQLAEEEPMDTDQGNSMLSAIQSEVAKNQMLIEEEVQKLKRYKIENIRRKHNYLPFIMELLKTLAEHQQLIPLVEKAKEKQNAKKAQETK
Summary of the method: as §1

[8] = biological target: USP10 (UniProt Q14694)
Sequence of USP10 (Q14694 whole entry): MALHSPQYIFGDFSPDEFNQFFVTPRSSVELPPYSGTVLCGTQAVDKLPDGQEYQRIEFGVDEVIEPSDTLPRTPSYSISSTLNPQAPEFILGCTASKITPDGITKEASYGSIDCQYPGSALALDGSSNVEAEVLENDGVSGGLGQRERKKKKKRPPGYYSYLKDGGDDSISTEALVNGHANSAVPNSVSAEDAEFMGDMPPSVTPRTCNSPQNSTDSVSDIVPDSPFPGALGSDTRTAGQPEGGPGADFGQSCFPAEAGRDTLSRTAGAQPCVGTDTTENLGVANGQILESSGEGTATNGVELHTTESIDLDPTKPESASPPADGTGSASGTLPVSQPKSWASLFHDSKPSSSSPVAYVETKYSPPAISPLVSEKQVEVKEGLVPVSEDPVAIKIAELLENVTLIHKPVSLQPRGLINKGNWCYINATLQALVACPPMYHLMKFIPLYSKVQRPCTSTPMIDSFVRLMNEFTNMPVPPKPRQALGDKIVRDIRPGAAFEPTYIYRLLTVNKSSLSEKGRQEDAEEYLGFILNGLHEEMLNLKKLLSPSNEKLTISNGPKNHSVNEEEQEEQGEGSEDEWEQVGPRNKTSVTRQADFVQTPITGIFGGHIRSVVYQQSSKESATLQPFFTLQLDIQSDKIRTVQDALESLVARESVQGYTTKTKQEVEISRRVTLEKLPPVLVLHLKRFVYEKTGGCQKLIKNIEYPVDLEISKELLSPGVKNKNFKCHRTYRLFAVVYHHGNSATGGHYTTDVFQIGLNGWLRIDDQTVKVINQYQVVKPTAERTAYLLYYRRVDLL
Summary of the method: as §1

[9] = biological target: T6, USP15 (UniProt Q9Y4E8)
T6 sequence (whole entry): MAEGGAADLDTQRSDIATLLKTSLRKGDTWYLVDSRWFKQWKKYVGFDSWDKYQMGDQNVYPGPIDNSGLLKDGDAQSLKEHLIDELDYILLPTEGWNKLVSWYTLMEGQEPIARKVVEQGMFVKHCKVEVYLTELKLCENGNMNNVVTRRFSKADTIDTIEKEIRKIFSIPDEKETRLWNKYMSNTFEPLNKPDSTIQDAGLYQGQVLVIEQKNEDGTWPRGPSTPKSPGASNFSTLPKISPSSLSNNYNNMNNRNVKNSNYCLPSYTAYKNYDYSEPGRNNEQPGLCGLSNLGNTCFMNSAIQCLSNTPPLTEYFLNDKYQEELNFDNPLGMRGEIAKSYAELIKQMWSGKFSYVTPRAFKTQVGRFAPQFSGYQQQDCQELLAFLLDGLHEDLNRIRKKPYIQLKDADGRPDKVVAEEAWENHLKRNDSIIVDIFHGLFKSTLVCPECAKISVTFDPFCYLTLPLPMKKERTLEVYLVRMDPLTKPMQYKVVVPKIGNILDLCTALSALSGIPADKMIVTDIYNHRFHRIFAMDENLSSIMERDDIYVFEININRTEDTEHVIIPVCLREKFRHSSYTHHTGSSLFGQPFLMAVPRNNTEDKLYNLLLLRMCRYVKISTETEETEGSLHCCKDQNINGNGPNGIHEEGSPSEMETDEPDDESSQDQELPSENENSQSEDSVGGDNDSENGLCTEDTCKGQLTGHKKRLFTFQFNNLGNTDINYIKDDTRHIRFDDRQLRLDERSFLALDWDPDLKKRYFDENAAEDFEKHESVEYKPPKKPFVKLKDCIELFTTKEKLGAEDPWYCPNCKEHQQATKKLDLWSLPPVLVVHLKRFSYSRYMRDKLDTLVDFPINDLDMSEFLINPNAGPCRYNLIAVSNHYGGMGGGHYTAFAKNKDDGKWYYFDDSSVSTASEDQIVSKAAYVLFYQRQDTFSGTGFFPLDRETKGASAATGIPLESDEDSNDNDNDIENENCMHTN
Summary of the method: as §1

[10] = biological target: USP16 (UniProt Q9Y5T5)
Sequence of USP16 (Q9Y5T5 whole entry, looked up): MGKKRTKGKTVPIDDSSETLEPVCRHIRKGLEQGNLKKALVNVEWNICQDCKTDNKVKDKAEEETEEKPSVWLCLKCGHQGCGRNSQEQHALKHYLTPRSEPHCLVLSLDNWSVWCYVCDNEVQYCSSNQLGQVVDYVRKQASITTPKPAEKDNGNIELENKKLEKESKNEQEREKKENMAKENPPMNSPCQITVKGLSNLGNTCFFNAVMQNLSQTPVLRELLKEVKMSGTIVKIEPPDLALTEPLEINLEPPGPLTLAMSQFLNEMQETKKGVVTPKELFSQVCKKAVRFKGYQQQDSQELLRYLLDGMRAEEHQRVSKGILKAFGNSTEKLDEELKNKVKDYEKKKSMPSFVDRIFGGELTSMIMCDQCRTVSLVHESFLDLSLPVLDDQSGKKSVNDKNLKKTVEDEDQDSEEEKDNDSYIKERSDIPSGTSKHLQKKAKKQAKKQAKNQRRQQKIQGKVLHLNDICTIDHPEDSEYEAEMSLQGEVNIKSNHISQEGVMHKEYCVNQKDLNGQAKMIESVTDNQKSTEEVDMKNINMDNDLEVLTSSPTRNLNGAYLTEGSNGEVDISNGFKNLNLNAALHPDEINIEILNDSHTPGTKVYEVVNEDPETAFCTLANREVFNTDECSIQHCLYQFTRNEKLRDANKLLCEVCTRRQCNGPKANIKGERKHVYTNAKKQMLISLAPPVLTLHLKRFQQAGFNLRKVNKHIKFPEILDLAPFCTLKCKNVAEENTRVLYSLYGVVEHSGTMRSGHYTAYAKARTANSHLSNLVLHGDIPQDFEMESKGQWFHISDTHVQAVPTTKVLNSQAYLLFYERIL
Summary of the method: as §1

Measured: log2 ratio of Biotin-Ahx-Ub-VS probe labelling

O=C(CCl)N1CCCCCC1c1ncon1 (stereo not given)
inactive: [1] -0.149 | [2] -0.512 | [3] -0.173 | [4] -0.174 | [6] 0.279 | [7] -0.229 | [8] -0.0372 | [9] -0.142 | [10] -0.0478
active: [5] -1.82
